Test results reported in PubChem BioAssay (NCI).
This is part of a sample that, as a whole, favours compounds with a hit. Of some 79,000 tested, about 15% had one in any assay. Values without a mark were called inactive. The source made the active and inactive calls. No stated cut-off is given here; in the data, active means growth inhibition above about 70%; inactive means the rest.

Columns and labels:
[1] = NCI Yeast Anticancer Drug Screen. Data for the rad50 strain (AID 155);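 further: 0% = growth of vehicle-only cultures of the same strain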; details: S. cerevisiae rad50 strain growth inhibition, hits give high values; at 50.0 µM unless noted
Summary of the method: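 Yeast carrying a defined DNA repair defect were exposed to test compounds, and growth was compared with vehicle-treated controls to give percent inhibition.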

[2] = NCI Yeast Anticancer Drug Screen. Data for the mec2-1 strain (AID 157); details: S. cerevisiae mec2-1 strain, hits give high values; at 50.0 µM unless noted
Summary of the method: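 Cells of the genetically defined mec2-1 yeast strain are incubated with test compound. Inhibition of growth is calculated against vehicle-treated controls.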

[3] = NCI Yeast Anticancer Drug Screen. Data for the sgs1 mgt1 strain (AID 161);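 further: 0% = growth of cultures given vehicle only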; details: S. cerevisiae sgs1 mgt1 strain, hits give high values; at 50.0 µM unless noted
Summary of the method: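 Read-out: growth inhibition vs vehicle controls. Cells: mutant yeast strain deficient in DNA damage repair.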

[4] = NCI Yeast Anticancer Drug Screen. Data for the cln2 rad14 strain (AID 165);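 further: 0% = growth equal to vehicle treated cultures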; details: S. cerevisiae cln2 rad14 strain, hits give high values; at 50.0 µM unless noted
Summary of the method: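 The screen exposed genetically defined yeast (cln2 rad14) to test compounds and scored growth inhibition relative to vehicle-treated controls.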

[5] = NCI Yeast Anticancer Drug Screen. Data for the bub3 strain (AID 167); details: S. cerevisiae bub3 mutant strain, hits give high values; at 50.0 µM unless noted
Summary of the method: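 Compounds were applied to a genetically altered yeast strain carrying a cell-cycle control defect. Growth inhibition was scored against vehicle-treated controls.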

[6] = NCI Yeast Anticancer Drug Screen. Data for the mlh1 rad18 strain (AID 175); details: S. cerevisiae mlh1 rad18 strain growth inhibition, hits give high values; at 50.0 µM unless noted
Summary of the method: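 Compound-treated yeast growth, normalised to vehicle controls. Strain bears defined DNA repair mutations.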

SMILES: CC1OCC(O)C(C(O)C(=O)CN(Cc2ccccc2)Cc2ccccc2)O1 (centres undefined)
- growth inhibition [1]: 10.2%
- growth inhibition [2]: 15.6%
- growth inhibition [3]: 8.65%
- growth inhibition [4]: 8.55%
- growth inhibition [5]: 5.75%
- growth inhibition [6]: 9.55%

SMILES: [N-]=[N+]=Nc1c2c(nc3ccccc13)CCCC2
- growth inhibition [1]: -38.1%
- growth inhibition [2]: -10.2%
- growth inhibition [3]: -21.4%
- growth inhibition [4]: -51.1%
- growth inhibition [5]: 0.3%
- growth inhibition [6]: -4.4%

SMILES: CN(C)C(=O)Sc1ccc(C(C)(C)C)cc1
- growth inhibition [1]: 8.3%
- growth inhibition [2]: -8.1%
- growth inhibition [3]: -15.7%
- growth inhibition [4]: -41.5%
- growth inhibition [5]: -1.65%
- growth inhibition [6]: -28.2%

SMILES: Cc1nc2c(cc1C(=O)NN)c(=O)n(C)c(=O)n2C
- growth inhibition [1]: 8.8%
- growth inhibition [2]: -1.9%
- growth inhibition [3]: -8.5%
- growth inhibition [4]: -5.85%
- growth inhibition [5]: -8.05%
- growth inhibition [6]: 31.6%

SMILES: O=C(Cc1ccc(CC(=O)NCCCCc2ccccc2)cc1)NCCCCc1ccccc1
- growth inhibition [1]: 0.75%
- growth inhibition [2]: -3.25%
- growth inhibition [3]: -14.9%
- growth inhibition [4]: -8.85%
- growth inhibition [5]: -7.9%
- growth inhibition [6]: 13.1%

SMILES: O=C1COC(c2ccccc2O)=NN1Cc1ccccc1
- growth inhibition [1]: -14.6%
- growth inhibition [2]: -0.3%
- growth inhibition [3]: -5.3%
- growth inhibition [4]: -4.75%
- growth inhibition [5]: -8.6%
- growth inhibition [6]: -1.1%

SMILES: O=C(O)Cc1cc(=O)oc2ccccc12
- growth inhibition [1]: 7.4%
- growth inhibition [2]: -12.3%
- growth inhibition [3]: 8.2%
- growth inhibition [4]: -15.8%
- growth inhibition [5]: -6.8%
- growth inhibition [6]: 8.75%

SMILES: Cc1nc(-c2ccc(Cl)cc2)cn2c1nc1ccccc12
- growth inhibition [1]: -5.5%
- growth inhibition [2]: -0.1%
- growth inhibition [3]: 8.2%
- growth inhibition [4]: -15.1%
- growth inhibition [5]: 47.5%
- growth inhibition [6]: -10.3%

SMILES: CN(C)CC(O)(C(=O)c1ccccc1)c1ccccc1 (centres undefined)
- growth inhibition [1]: -4.35%
- growth inhibition [2]: -9.8%
- growth inhibition [3]: -13.5%
- growth inhibition [4]: -25.2%
- growth inhibition [5]: -19.6%
- growth inhibition [6]: -6.05%

SMILES: O=C(NC(=S)Nc1ccccc1F)c1cccc([N+](=O)[O-])c1
- growth inhibition [1]: 26.1%
- growth inhibition [2]: 77.2% (active)
- growth inhibition [3]: 79.2% (active)
- growth inhibition [4]: 11.4%
- growth inhibition [5]: 49.7%
- growth inhibition [6]: 80% (active)

SMILES: O=C1c2ccccc2C(=O)N1CN1C(=O)c2ccccc2S1(=O)=O
- growth inhibition [1]: 24.1%
- growth inhibition [2]: 15.6%
- growth inhibition [3]: 29.4%
- growth inhibition [4]: 24.2%
- growth inhibition [5]: 19.4%
- growth inhibition [6]: 34.9%

SMILES: COc1cc(OC)c(NC(=O)C2=C(C)NC(C)=C(C(=O)Nc3cc(Cl)c(OC)cc3OC)C2c2cccc([N+](=O)[O-])c2)cc1Cl
- growth inhibition [1]: 9.25%
- growth inhibition [2]: 23.9%
- growth inhibition [3]: 22.9%
- growth inhibition [4]: 36.1%
- growth inhibition [5]: 14.4%
- growth inhibition [6]: 3.7%

SMILES: CCN(CC)c1ccc2cc(C(=O)NCc3ccccc3)c(=N)oc2c1
- growth inhibition [1]: 9.7%
- growth inhibition [2]: 15.8%
- growth inhibition [3]: -15.8%
- growth inhibition [4]: 3.45%
- growth inhibition [5]: -38%
- growth inhibition [6]: 7.35%

SMILES: Cc1cc2nc3c4ccccc4scc-3c2cc1C
- growth inhibition [1]: 99% (active)
- growth inhibition [2]: 99.3% (active)
- growth inhibition [3]: 99.3% (active)
- growth inhibition [4]: 99% (active)
- growth inhibition [5]: 99.1% (active)
- growth inhibition [6]: 98% (active)

SMILES: CC1C2=C(CC(C)(C)CC2=O)NC2=C1C(=O)CC(C)(C)C2
- growth inhibition [1]: -7.3%
- growth inhibition [2]: -26.1%
- growth inhibition [3]: -8.55%
- growth inhibition [4]: -9.85%
- growth inhibition [5]: -7.4%
- growth inhibition [6]: -3.4%

SMILES: CCCCCCC1OC(C)C(C)O1 (centres undefined)
- growth inhibition [1]: 30.8%
- growth inhibition [2]: 13.7%
- growth inhibition [3]: 23.9%
- growth inhibition [4]: -5.15%
- growth inhibition [5]: -3.95%
- growth inhibition [6]: 15.4%

SMILES: CC(=O)Nc1ccc2nc(SC(C)C)sc2c1
- growth inhibition [1]: 39.4%
- growth inhibition [2]: 7.7%
- growth inhibition [3]: 31.6%
- growth inhibition [4]: 17.4%
- growth inhibition [5]: 13.1%
- growth inhibition [6]: 19.9%

SMILES: COc1ccc2oc(-c3cc4cc(OC)ccc4o3)cc2c1
- growth inhibition [1]: -10.7%
- growth inhibition [2]: -5.7%
- growth inhibition [3]: -12.8%
- growth inhibition [4]: -17.9%
- growth inhibition [5]: -61.2%
- growth inhibition [6]: -0.55%

SMILES: CCCCCCCCC(=O)Nc1cccc(O)c1
- growth inhibition [1]: -6.7%
- growth inhibition [2]: -12.4%
- growth inhibition [3]: -8.45%
- growth inhibition [4]: -48.6%
- growth inhibition [5]: -26.4%
- growth inhibition [6]: -13.8%

SMILES: CCOC(=O)Cc1ccc2ccccc2c1
- growth inhibition [1]: 7.3%
- growth inhibition [2]: -24.1%
- growth inhibition [3]: -1.95%
- growth inhibition [4]: 1.2%
- growth inhibition [5]: 8.05%
- growth inhibition [6]: 7.5%

SMILES: CCc1ccc(NS(=O)(=O)c2ccccc2[N+](=O)[O-])cc1
- growth inhibition [1]: 31.9%
- growth inhibition [2]: 42.6%
- growth inhibition [3]: 61.8%
- growth inhibition [4]: 25.3%
- growth inhibition [5]: 50.9%
- growth inhibition [6]: 65.5%

SMILES: CSc1ccc2nncc(SC)c2c1
- growth inhibition [1]: 64.2%
- growth inhibition [2]: 7.05%
- growth inhibition [3]: 12.9%
- growth inhibition [4]: 40.1%
- growth inhibition [5]: 18%
- growth inhibition [6]: 40.9%

SMILES: CC1(C)N=C(C(N)=O)c2ncn(Cc3ccccc3)c2N1
- growth inhibition [1]: -29%
- growth inhibition [2]: -32.6%
- growth inhibition [3]: -23.6%
- growth inhibition [4]: 18.4%
- growth inhibition [5]: -8.1%
- growth inhibition [6]: -6.9%

SMILES: O=C(/C(=C1\SS/C(=C(/C(=O)c2ccccc2)c2ccccc2)S1)c1ccccc1)c1ccccc1
- growth inhibition [1]: 34.6%
- growth inhibition [2]: 14.6%
- growth inhibition [3]: 17.7%
- growth inhibition [4]: 7.3%
- growth inhibition [5]: 5.75%
- growth inhibition [6]: 6.45%

SMILES: CN(c1ccccc1)c1c(Cl)c(=O)oc2c1ccc1nc(-c3ccccc3)sc12
- growth inhibition [1]: 44.6%
- growth inhibition [2]: 24.8%
- growth inhibition [3]: 35.7%
- growth inhibition [4]: 43.5%
- growth inhibition [5]: -4.3%
- growth inhibition [6]: 32.9%

SMILES: NC(=O)N/N=C(\C(=O)C(=O)Nc1ccc(Cl)c(C(F)(F)F)c1)c1nc2ccc(C(=O)c3ccccc3)cc2[nH]c1=O
- growth inhibition [1]: 25.4%
- growth inhibition [2]: -1.3%
- growth inhibition [3]: 38.8%
- growth inhibition [4]: -37%
- growth inhibition [5]: -3.35%
- growth inhibition [6]: 25.1%

SMILES: CCOc1cc(OCC)c2c(c1)C(=O)OC2=O
- growth inhibition [1]: 4.15%
- growth inhibition [2]: -3.8%
- growth inhibition [3]: 10%
- growth inhibition [4]: 4.05%
- growth inhibition [5]: -34.4%
- growth inhibition [6]: -10.2%

SMILES: Cc1cnc2ccccc2c1/C=C/c1ccc(N(C)C)cc1
- growth inhibition [1]: -6.15%
- growth inhibition [2]: -0.1%
- growth inhibition [3]: 1.55%
- growth inhibition [4]: -121%
- growth inhibition [5]: 14.1%
- growth inhibition [6]: 14.1%

SMILES: Cc1ccc(-c2c3ccccc3cc3ccccc23)c(C)c1
- growth inhibition [1]: 24.9%
- growth inhibition [2]: -11.1%
- growth inhibition [3]: -1.5%
- growth inhibition [4]: -2.8%
- growth inhibition [5]: 5.25%
- growth inhibition [6]: 11.8%

SMILES: NNC(=O)CCn1[nH]c(=O)c(Cl)c(Cl)c1=O
- growth inhibition [1]: 13.9%
- growth inhibition [2]: 11.8%
- growth inhibition [3]: 19.9%
- growth inhibition [4]: 12.9%
- growth inhibition [5]: 16.9%
- growth inhibition [6]: 11.4%

SMILES: CC(C)COC(c1ccccc1)c1ccccc1
- growth inhibition [1]: -9.5%
- growth inhibition [2]: -9.75%
- growth inhibition [3]: 5.15%
- growth inhibition [4]: 18.8%
- growth inhibition [5]: -12.8%
- growth inhibition [6]: -4.75%

SMILES: C[N+](C)(C)c1ccc2[nH]c3ccccc3c2c1
- growth inhibition [1]: 8.7%
- growth inhibition [2]: -11.2%
- growth inhibition [3]: 8.25%
- growth inhibition [4]: -27.8%
- growth inhibition [5]: -6.5%
- growth inhibition [6]: 7.55%

SMILES: CCOC(=O)C(CC(C)C)NC(=O)c1ccc(C)c(OCc2ccccc2)c1[N+](=O)[O-] (centres undefined)
- growth inhibition [1]: 17.9%
- growth inhibition [2]: -8.75%
- growth inhibition [3]: 37.9%
- growth inhibition [4]: 0.6%
- growth inhibition [5]: 11.6%
- growth inhibition [6]: -3.9%

SMILES: C=C[C@@]1(C)C=C2CC[C@@H]3[C@](C)(CCC[C@@]3(C)C(=O)O)[C@H]2CC1
- growth inhibition [1]: 67.5%
- growth inhibition [2]: 37.8%
- growth inhibition [3]: 31.3%
- growth inhibition [4]: 52.1%
- growth inhibition [5]: 35.1%
- growth inhibition [6]: 55.2%

SMILES: CCCCCCC(CCN(C)C)(C(C)=O)c1ccccc1 (centres undefined)
- growth inhibition [1]: -3.3%
- growth inhibition [2]: 3.7%
- growth inhibition [3]: 1.05%
- growth inhibition [4]: -3.5%
- growth inhibition [5]: 6.85%
- growth inhibition [6]: 11.1%

SMILES: CC(C)C(=O)NCC[C@@H](CNC(=O)OC(C)(C)C)NC(=O)OC(C)(C)C
- growth inhibition [1]: 20.1%
- growth inhibition [2]: -3.1%
- growth inhibition [3]: 38.6%
- growth inhibition [4]: -3.85%
- growth inhibition [5]: 28.7%
- growth inhibition [6]: 34.5%

SMILES: CCOC(=O)C(F)C(=O)OCC
- growth inhibition [1]: 14.8%
- growth inhibition [2]: -2.95%
- growth inhibition [3]: -1%
- growth inhibition [4]: 12.1%
- growth inhibition [5]: -4.55%
- growth inhibition [6]: -5.4%

SMILES: O=C1CC(c2ccccc2)N1c1ccccc1 (centres undefined)
- growth inhibition [1]: -17.9%
- growth inhibition [2]: -34%
- growth inhibition [3]: -11.3%
- growth inhibition [4]: -20.6%
- growth inhibition [5]: -10.9%
- growth inhibition [6]: -22.8%

SMILES: CCN(CC)CC(C)O (centres undefined)
- growth inhibition [1]: 39.7%
- growth inhibition [2]: 13.2%
- growth inhibition [3]: 21%
- growth inhibition [4]: -26.9%
- growth inhibition [5]: -9.45%
- growth inhibition [6]: 30.6%
